Measurements reported in PubChem BioAssay (EPA / NIEHS).
The source made the active and inactive calls. How the source made its calls: active means hit-call score of the fitted dose curve at least 0.9, where 1 is the maximum; inactive means score below 0.9.

read-out: Monocyte Chemoattractant Protein-1 (MCP1), CCL2 (gene 6347); experiment: BSK_LPS_MCP1: BioMAP Diversity Plus: LPS Assay for Monocyte Chemoattractant Protein-1 (MCP1) Biomarker Activity (AID 2283081); details: primary human HUVEC with PBMC; actives raise or lower the signal;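 on AC50: co-culture stimulated with LPS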
Protocol: BSK_LPS is a cell-based, multiplexed-readout assay that uses umbilical vein endothelium and peripheral blood mononuclear cells, a human vascular primary cell co-culture, with measurements taken at 24 hours after chemical dosing in a 96-well plate.BSK_LPS_MCP1 is an assay component measured in the BSK_LPS assay. It measures MCP-1 antibody related to regulation of gene expression using ELISA technology.Data from the assay component BSK_LPS_MCP1 was analyzed into 1 assay endpoint. This assay endpoint, BSK_LPS_MCP1, was analyzed with bidirectional fitting relative to DMSO as the negative control and baseline of activity. Using a type of binding reporter, gain or loss-of-signal activity can be used to understand changes in the signaling as they relate to the gene CCL2. Furthermore, this assay endpoint can be referred to as a primary readout, because this assay has produced multiple assay endpoints where this one serves a signaling function. To generalize the intended target to other relatable targets, this assay endpoint is annotated to the cytokine intended target family, where the subfamily is chemotactic factor.
The levels of cell surface (or secreted, indicated by the prefix "s") biomarker endpoints were measured by ELISA. Overt cytotoxicity to cells in confluent adherent cultures (all systems other than the BT system) was assessed by measuring total protein levels using sulforhodamine B (SRB) staining in parallel cultures at the time of biomarker measurements, indicated as SRB endpoints. For proliferation assays for adherent cell types, individual cell types are cultured at sub-confluence and relative cell numbers quantified by SRB staining at time points optimized for each system (48 h: 3C and CASM3C systems; 72 h: BT and HDF3CGF systems; 96 h: SAg system). SRB was performed by staining cells with 0.1% SRB after fixation with 10% TCA and reading wells at 560 nm.Viability and proliferation of PBMC (T cells) was quantified by Alamar Blue reduction for the SAg and BT systems. For PBMC viability (referred to as PBMC Cytotoxicity within the assay endpoint names), cells were plated (75,000/well in a 96-well plate) and then chemical samples added for 1 h before addition of activators, SEB and TSST-1 (20 ng/mL final concentration each). Cells were incubated for 90 h. Then, Alamar Blue (20 uL/well) (Invitrogen, Cat DAL1100) was added for 6 h, and the plates were read with a fluorescence microplate reader at 546/580 nm (excitation/emission). For PBMC proliferation, cells were plated and activated as above but incubated for only 16 h prior to addition of Alamar Blue. Plates were read after 6 h.

Compound | outcome | AC50
CN(C)c1ccc(Cc2ccc(N(C)C)cc2)cc1 | inactive | 
CCCN(C1CCN(C(=O)C2CCNCC2)CC1)[C@@H]1CCc2ccc(OC)cc2C1 | inactive | 
Cc1ccc(C)c(O)c1 | inactive | 
Nc1nc2ncc(CNc3ccc(C(=O)N[C@@H](CCC(=O)O)C(=O)O)cc3)nc2c(=O)[nH]1 | inactive | 
Cc1ccc(O)cc1 | inactive | 
Nc1cccc(N)c1 | inactive | 
CC(=O)OCCC(C)C | inactive | 
CC(C)=CCCC(C)CCO (stereo not given) | inactive | 
C=CCCCCCCCCC(=O)O | inactive | 
COCCOCCOCCOC | inactive | 
Cc1c(-c2cccnc2)c2ccccc2n1CCCCC(=O)O | inactive | 
CC(C)=CCC/C(C)=C/CO | inactive | 
CC(C)CC(C)(O)C#CC(C)(O)CC(C)C (stereo not given) | inactive | 
CCOCCO | inactive | 
NC(=O)NO | inactive | 
CC(C)=CCC/C(C)=C\CO | inactive | 
COc1ccc(-n2nc(C(F)F)cc2-c2ccc(S(C)=O)cc2)cc1 (stereo not given) | inactive | 
O=c1[nH]c2ccc(S(=O)CCN3CCC(Cc4ccc(F)cc4)CC3)cc2o1 (stereo not given) | inactive | 
CC(=O)OC[C@H]1O[C@@](COC(C)=O)(O[C@H]2O[C@H](COC(C)=O)[C@@H](OC(C)=O)[C@H](OC(C)=O)[C@H]2OC(C)=O)[C@@H](OC(C)=O)[C@@H]1OC(C)=O | inactive | 
CCN(C(=O)c1cc(C)cc(OC[C@H](C)Nc2ccncc2)c1)C(C)C | inactive | 

Compound | outcome | AC50
CC[C@H](C)C(=O)O[C@H]1C[C@@H](C)C=C2C=C[C@H](C)[C@H](CC[C@@H]3C[C@@H](O)CC(=O)O3)[C@H]21 | inactive | 
CCOC(=O)COc1ccc2c(c1)CC(NCC(O)c1cccc(Cl)c1)CC2 (stereo not given) |  | 29.2 µM (active)
CC(C)CCO | inactive | 
Nc1ccc(Nc2ccccc2)cc1 |  | 8.02 µM (active)
O=C(O)c1cccc(Oc2ccccc2)c1 | inactive | 
COC(=O)c1c(Cl)c(Cl)c(C(=O)OC)c(Cl)c1Cl | inactive | 
CCCCC(CC)COC(=O)c1ccc(C(=O)OCC(CC)CCCC)cc1 (stereo not given) | inactive | 
Cn1cnc([N+](=O)[O-])c1Sc1ncnc2nc[nH]c12 | inactive | 
CCOC(=O)CC(CC(=O)OCC)(OC(C)=O)C(=O)OCC | inactive | 
O=C1CCCCCN1 | inactive | 
O=C(OC[C@H]1O[C@@H](OC(=O)c2cc(O)c(O)c(OC(=O)c3cc(O)c(O)c(O)c3)c2)[C@H](OC(=O)c2cc(O)c(O)c(OC(=O)c3cc(O)c(O)c(O)c3)c2)[C@@H](OC(=O)c2cc(O)c(O)c(OC(=O)c3cc(O)c(O)c(O)c3)c2)[C@@H]1OC(=O)c1cc(O)c(O)c(OC(=O)c2cc(O)c(O)c(O)c2)c1)c1cc(O)c(O)c(OC(=O)c2cc(O)c(O)c(O)c2)c1 |  | 11 µM (active)
CC(C)CCCCCCCOC(=O)CCCCC(=O)OCCCCCCCC(C)C | inactive | 
COc1cccc(-c2ccc(/C=C\CN3CCCCCC3)cc2Cl)c1 | inactive | 
O=C(NS(=O)(=O)/C=C/c1ccccc1)c1ccc(F)cc1Cl | inactive | 
CCCCCCCCCCCCCCCO | inactive | 
O=C(O)CC(O)C(=O)O (stereo not given) | inactive | 
Cn1c(=O)c2c(ncn2C)n(C)c1=O | inactive | 
CC(C)=CCCC(C)=CC=O | inactive | 
Oc1ccc2c(c1)-c1ccccc1C2 | inactive | 
CC(C)c1cccc(C(C)C)c1N1C(=O)c2ccc(O)cc2C1=O |  | 34.8 µM (active)
